This is an account of results in PMC3795721, “Screening for Protein-DNA Interactions by Automatable DNA-Protein Interaction ELISA”.

The target of this experiment is AT4G31550 (Arabidopsis thaliana, UniProt Q9SV15 228-325). Put plainly: DPI-ELISA; DPI-ELISA, streptavidin 384-well plate, 1-2 pmol biotinylated dsDNA per well, crude native E. coli extract, anti-His detection; buffer as in Brand et al. [46],; high values mean tight binding. The note with it: tags: C-terminal His (pET-DEST42); label: 5' biotin on forward strand; dsDNA, one strand shown.
Sequence of AT4G31550 (Q9SV15 228-325): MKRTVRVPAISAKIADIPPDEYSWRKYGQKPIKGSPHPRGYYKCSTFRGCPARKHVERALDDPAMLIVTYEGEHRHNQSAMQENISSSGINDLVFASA
As for AAAAAAGCTAGTCGATTCGGCTTAGAAAAA, the binding signal came out at 0.68 ± 0.17 absorbance.
Next, AAAAAATTCTTACTTTTGTCTTTACTAAAA: 0.79 ± 0.156 absorbance; AAAAAATCCCTGCTCCCCTGGTTCCTAAAA: 0.45 ± 0.141 absorbance; AAAAAATGACCAGGCCTCGAGCAAAAA: 0.665 ± 0.0636 absorbance.
The value for AAAAAATTAGTCCTGATTCAATCTTCAAAA was 0.755 ± 0.106 absorbance.
Next, AAAAAATTCAAAATGATCACTACGGGAAAA: 0.545 ± 0.0778 absorbance; AAAAAAATTTTTAGTTTTAATTTTGGAAAA: 0.615 ± 0.106 absorbance.
AAAAAATACTCTTCCTCGTTCTTGGTAAAA returned a binding signal of 0.57 ± 0.127 absorbance.
The sequence AAAAAAGGGCGAGCGCTGGATCCACAAAA gave a binding signal of 0.505 ± 0.106 absorbance.
Next, AAAAAAAGTGGCCGCTAGTCAACTCAAAAA: 3.46 ± 0.389 absorbance.
The value for AAAAAAGTCCGCCCTTAATTCATATTAAAA was 1.37 ± 0.269 absorbance.
Next, AAAAAATGCCATTGTACCTGTGTTCGAAAA: 0.395 ± 0.0354 absorbance.
In turn, AAAAAATTACTCCTAGCCCTCATTCAAAAA had a binding signal of 1.36 ± 0.976 absorbance.
The value for AAAAAAAGGTCATTGCTGCTGGTGTTAAAA was 0.735 ± 0.106 absorbance; that for AAAAAAGTCTGCGTCCTACCCCATTCAAAA was 1.04 ± 0.184 absorbance.
The value for AAAAAATAGTACCGCTAATGGCTGACAAAA was 0.605 ± 0.12 absorbance; that for AAAAAAGGCCACGGTAACCCCTTTTGAAAA was 0.695 ± 0.12 absorbance; that for AAAAAACCGGCACGATTTGGATATTCAAAA was 0.64 ± 0.113 absorbance.
Next, AAAAAAGGGTTTGTCGGGAATTGCCGAAAA: 0.58 ± 0.0849 absorbance.
Sequence AAAAAAACCTCTTTATTCTCGATTGTAAAA displayed a binding signal of 0.585 ± 0.0495 absorbance.
For AAAAAATACTGGCTGTCTCGTTCACAAAAA, the binding signal worked out at 0.615 ± 0.0778 absorbance.
As to AAAAAAGTGTGTGGCTCAGGATTCCCAAAA, the binding signal is 0.55 ± 0.0849 absorbance.
Next, AAAAAACATCGCTGTCGTTGACGTTGAAAA: 3.48 ± 0.474 absorbance; AAAAAATCCTATCTTGGCTTTGGCCTAAAA: 0.65 ± 0.156 absorbance; AAAAAACGGGATTCGAAACTTTTTGTAAAA: 0.54 ± 0.099 absorbance.
The value for AAAAAAACATCCACACCCGCGGCGCGAAAA was 0.56 ± 0.141 absorbance; that for AAAAAACTGCTAATCGGTGACCCGATAAAA was 0.745 ± 0.00707 absorbance.
Next, AAAAAAGGACGTCTTCGGTATGAGTGAAAA: 0.815 ± 0.163 absorbance; AAAAAAATTCGCAACCCTCACGTTCGAAAA: 0.67 ± 0.0566 absorbance; AAAAAACCTTACCTCATCCCTATCCCAAAA: 0.605 ± 0.134 absorbance.
In turn, AAAAAAGGGTCGCTGTGAGCTCATGAAAAA gave a binding signal of 0.575 ± 0.12 absorbance.
Next, AAAAAAAGTATCAAAGCCTAGGGCTGAAAA: 0.605 ± 0.205 absorbance; AAAAAAGTCTAGTCGTAAAAA: 0.595 ± 0.0778 absorbance.
On to AAAAAATTACTATTACACACTTGGGGAAAA, for which the binding signal was 0.6 ± 0.127 absorbance.
Next, AAAAAATATCCTATTCTAATTTATATAAAA: 0.55 ± 0.113 absorbance; AAAAAAACGCTCAAGTCTATCAGTAGAAAA: 0.74 ± 0.141 absorbance.
The value for AAAAAAAAATTTCGAGCCTCGGCGTAAAAA was 0.49 ± 0.0849 absorbance; that for AAAAAATCCGTTCCCATTTGTCCGTCAAAA was 0.58 ± 0.0849 absorbance.
